# Reference: PubChem BioAssay AID1159580 (chemical genetic matrix, 2015)
# Out of some 5,500 compounds screened, about 2,000 (36%) were called active. Inconclusive results (about 18%) are left out. This is one part of the list. A number with no mark means an inactive call. Rule as the data show it: active = normalized growth mostly below about 0.91 (no sharp cut-off); inconclusive = no clear call, values can overlap the other calls; inactive = mostly above about 0.92.
# Experiment: chemical genetic growth profiling, strain panel (AID 1159580);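 also: tested at 20 µM; growth read once vehicle control cultures reached saturation at 30 °C; 1 = growth at the plate median or of vehicle wells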
# Conditions: S. cerevisiae deletion strains, growth OD
compound,measurement,setting,value
COc1cccc2c(C)cc(=O)[nH]c12,normalized growth,"locus YAL021C, strain ccr4, stronger effect = lower value",1.01
same,normalized growth,"locus YAL026C, strain drs2, stronger effect = lower value",0.972
same,normalized growth,"locus YAL030W, strain snc1, stronger effect = lower value",0.977
same,normalized growth,"locus YBL061C, strain skt5, stronger effect = lower value",0.938
same,normalized growth,"locus YBR009C, strain hhf1, stronger effect = lower value",0.938
same,normalized growth,"locus YBR021W, strain FUR4, stronger effect = lower value",1.07
same,normalized growth,"locus YBR023C, strain chs3, stronger effect = lower value",0.928
same,normalized growth,"locus YBR171W, strain sec66, stronger effect = lower value",0.963
same,normalized growth,"locus YBR229C, strain ROT2, stronger effect = lower value",0.969
same,normalized growth,"locus YBR231C, strain swc5, stronger effect = lower value",0.909 (active)
same,normalized growth,"locus YBR279W, strain paf1, stronger effect = lower value",0.987
same,normalized growth,"locus YCL011C, strain gbp2, stronger effect = lower value",0.924
same,normalized growth,"locus YCL016C, strain dcc1, stronger effect = lower value",0.949
same,normalized growth,"locus YCL029C, strain bik1, stronger effect = lower value",0.932
same,normalized growth,"locus YCL061C, strain MRC1, stronger effect = lower value",0.956
same,normalized growth,"locus YCL069W, strain vba3, stronger effect = lower value",0.98
same,normalized growth,"locus YCR088W, strain abp1, stronger effect = lower value",0.972
same,normalized growth,"locus YDL005C, strain med2, stronger effect = lower value",0.992
same,normalized growth,"locus YDL035C, strain GPR1, stronger effect = lower value",0.958
same,normalized growth,"locus YDL040C, strain nat1, stronger effect = lower value",0.972
same,normalized growth,"locus YDL074C, strain BRE1, stronger effect = lower value",0.853
same,normalized growth,"locus YDL101C, strain DUN1, stronger effect = lower value",0.941
same,normalized growth,"locus YDL134C, strain PPH21, stronger effect = lower value",0.961
same,normalized growth,"locus YDL185W, strain tfp1, stronger effect = lower value",0.933
same,normalized growth,"locus YDL192W, strain arf1, stronger effect = lower value",0.887 (active)
same,normalized growth,"locus YDR001C, strain nth1, stronger effect = lower value",0.957
same,normalized growth,"locus YDR069C, strain doa4, stronger effect = lower value",0.971
same,normalized growth,"locus YDR101C, strain arx1, stronger effect = lower value",0.908 (active)
same,normalized growth,"locus YDR137W, strain rgp1, stronger effect = lower value",0.847
same,normalized growth,"locus YDR159W, strain sac3, stronger effect = lower value",0.862
same,normalized growth,"locus YDR162C, strain NBP2, stronger effect = lower value",0.881
same,normalized growth,"locus YDR195W, strain ref2",1.15 [resistant] (active)
same,normalized growth,"locus YDR297W, strain sur2, stronger effect = lower value",0.974
same,normalized growth,"locus YDR318W, strain mcm21, stronger effect = lower value",0.949
same,normalized growth,"locus YDR334W, strain swr1, stronger effect = lower value",0.978
same,normalized growth,"locus YDR335W, strain msn5, stronger effect = lower value",0.941
same,normalized growth,"locus YDR388W, stronger effect = lower value",0.929
same,normalized growth,"locus YDR392W, strain spt3, stronger effect = lower value",0.641 (active)
same,normalized growth,"locus YDR502C, strain sam2, stronger effect = lower value",0.875 (active)
same,normalized growth,"locus YEL003W, strain gim4, stronger effect = lower value",0.971
same,normalized growth,"locus YEL037C, strain rad23, stronger effect = lower value",0.974
same,normalized growth,"locus YEL061C, strain CIN8 (second series), stronger effect = lower value",0.969
same,normalized growth,"locus YEL061C, strain CIN8, stronger effect = lower value",0.963
same,normalized growth,"locus YER015W, strain faa2, stronger effect = lower value",0.986
same,normalized growth,"locus YER016W, strain bim1, stronger effect = lower value",0.953
same,normalized growth,"locus YER110C, stronger effect = lower value",0.946
same,normalized growth,"locus YER111C, strain swi4, stronger effect = lower value",0.977
same,normalized growth,"locus YER155C, strain BEM2 (second series), stronger effect = lower value",0.786 (active)
same,normalized growth,"locus YER155C, strain BEM2, stronger effect = lower value",0.946
same,normalized growth,"locus YER167W, strain BCK2, stronger effect = lower value",0.947
same,normalized growth,"locus YFR010W, strain ubp6, stronger effect = lower value",0.975
same,normalized growth,"locus YGL078C, strain dbp3, stronger effect = lower value",0.962
same,normalized growth,"locus YGL086W, strain mad1, stronger effect = lower value",0.889 (active)
same,normalized growth,"locus YGL167C, strain pmr1, stronger effect = lower value",0.982
same,normalized growth,"locus YGL173C, strain kem1, stronger effect = lower value",0.962
same,normalized growth,"locus YGL227W, strain vid30, stronger effect = lower value",0.961
same,normalized growth,"locus YGL240W, strain doc1, stronger effect = lower value",0.843 (active)
same,normalized growth,"locus YGL248W, strain PDE1, stronger effect = lower value",0.919
same,normalized growth,"locus YGL253W, strain hxk2, stronger effect = lower value",0.891 (active)
same,normalized growth,"locus YGR078C, strain PAC10, stronger effect = lower value",0.904
same,normalized growth,"locus YGR135W, strain pre9, stronger effect = lower value",0.887 (active)
same,normalized growth,"locus YGR252W, strain gcn5, stronger effect = lower value",0.874
same,normalized growth,"locus YHR013C, strain ard1, stronger effect = lower value",0.848
same,normalized growth,"locus YHR027C, strain rpn1, stronger effect = lower value",0.984
same,normalized growth,"locus YHR030C, strain SLT2, stronger effect = lower value",0.945
same,normalized growth,"locus YHR079C, strain IRE1 (second series), stronger effect = lower value",0.933
same,normalized growth,"locus YHR094C, strain hxt1, stronger effect = lower value",0.953
same,normalized growth,"locus YHR129C, strain ARP1, stronger effect = lower value",0.936
same,normalized growth,"locus YHR142W, strain chs7, stronger effect = lower value",0.835 (active)
same,normalized growth,"locus YHR200W, strain rpn10, stronger effect = lower value",0.919 (active)
same,normalized growth,"locus YIL066C, strain RNR3, stronger effect = lower value",0.929
same,normalized growth,"locus YIL073C, strain SPO22, stronger effect = lower value",0.812
same,normalized growth,"locus YIL125W, strain kgd1, stronger effect = lower value",0.96
same,normalized growth,"locus YIR030C, strain dcg1, stronger effect = lower value",0.954
same,normalized growth,"locus YJL092W, strain hpr5, stronger effect = lower value",0.972
same,normalized growth,"locus YJL095W, strain BCK1 (second series), stronger effect = lower value",0.965
same,normalized growth,"locus YJL095W, strain BCK1, stronger effect = lower value",0.793 (active)
same,normalized growth,"locus YJL115W, strain asf1, stronger effect = lower value",0.981
same,normalized growth,"locus YJL129C, strain trk1, stronger effect = lower value",0.966
same,normalized growth,"locus YJL134W, strain LCB3, stronger effect = lower value",0.968
same,normalized growth,"locus YJL154C, strain vps35, stronger effect = lower value",0.979
same,normalized growth,"locus YJL164C, strain tpk1, stronger effect = lower value",0.949
same,normalized growth,"locus YJL166W, strain qcr8, stronger effect = lower value",0.891 (active)
same,normalized growth,"locus YJL168C, strain set2, stronger effect = lower value",0.948
same,normalized growth,"locus YJL187C, strain SWE1 (second series), stronger effect = lower value",0.908
same,normalized growth,"locus YJL187C, strain SWE1, stronger effect = lower value",0.989
same,normalized growth,"locus YJR043C, strain POL32, stronger effect = lower value",0.885
same,normalized growth,"locus YKL009W, strain mrt4, stronger effect = lower value",0.874 (active)
same,normalized growth,"locus YKL068W, stronger effect = lower value",0.951
same,normalized growth,"locus YKL085W, strain MDH1 (second series), stronger effect = lower value",0.941
same,normalized growth,"locus YKL085W, strain MDH1, stronger effect = lower value",0.941
same,normalized growth,"locus YKL160W, strain elf1, stronger effect = lower value",0.944
same,normalized growth,"locus YKR001C, strain vps1, stronger effect = lower value",0.802 (active)
same,normalized growth,"locus YKR026C, strain gcn3, stronger effect = lower value",0.972
same,normalized growth,"locus YKR091W, strain srl3, stronger effect = lower value",0.981
same,normalized growth,"locus YLL001W, strain dnm1, stronger effect = lower value",0.893 (active)
same,normalized growth,"locus YLL026W, stronger effect = lower value",0.952
same,normalized growth,"locus YLL041C, strain sdh2, stronger effect = lower value",0.956
same,normalized growth,"locus YLR027C, strain aat2, stronger effect = lower value",0.955
same,normalized growth,"locus YLR039C, strain RIC1, stronger effect = lower value",0.697
same,normalized growth,"locus YLR058C, strain SHM2, stronger effect = lower value",0.94
same,normalized growth,"locus YLR102C, strain apc9, stronger effect = lower value",0.942
same,normalized growth,"locus YLR221C, strain rsa3, stronger effect = lower value",0.949
same,normalized growth,"locus YLR258W, strain gsy2, stronger effect = lower value",0.941
same,normalized growth,"locus YLR262C, strain YPT6 (second series), stronger effect = lower value",0.887
same,normalized growth,"locus YLR262C, strain YPT6, stronger effect = lower value",0.732
same,normalized growth,"locus YLR268W, strain sec22, stronger effect = lower value",0.9
same,normalized growth,"locus YLR320W, strain mms22, stronger effect = lower value",0.94
same,normalized growth,"locus YLR330W, strain CHS5, stronger effect = lower value",0.896 (active)
same,normalized growth,"locus YLR342W, strain FKS1 (second series), stronger effect = lower value",0.838
same,normalized growth,"locus YLR342W, strain FKS1, stronger effect = lower value",0.957
same,normalized growth,"locus YLR357W, strain rsc2, stronger effect = lower value",0.974
same,normalized growth,"locus YLR370C, strain arc18, stronger effect = lower value",0.932
same,normalized growth,"locus YLR371W, strain rom2, stronger effect = lower value",0.89 (active)
same,normalized growth,"locus YLR384C, strain iki3, stronger effect = lower value",0.981
same,normalized growth,"locus YLR418C, strain cdc73, stronger effect = lower value",0.715 (active)
same,normalized growth,"locus YML016C, strain PPZ1, stronger effect = lower value",0.958
same,normalized growth,"locus YML032C, strain rad52, stronger effect = lower value",0.948
same,normalized growth,"locus YML120C, strain ndi1, stronger effect = lower value",0.911 (active)
same,normalized growth,"locus YML124C, strain tub3, stronger effect = lower value",0.952
same,normalized growth,"locus YMR058W, strain fet3, stronger effect = lower value",0.955
same,normalized growth,"locus YMR078C, strain ctf18, stronger effect = lower value",0.937
same,normalized growth,"locus YMR125W, strain sto1, stronger effect = lower value",0.959
same,normalized growth,"locus YMR129W, stronger effect = lower value",0.958
same,normalized growth,"locus YMR205C, strain PFK2, stronger effect = lower value",0.958
same,normalized growth,"locus YMR223W, strain ubp8, stronger effect = lower value",0.942
same,normalized growth,"locus YMR231W, strain pep5, stronger effect = lower value",1
same,normalized growth,"locus YMR263W, strain SAP30, stronger effect = lower value",0.855 (active)
same,normalized growth,"locus YMR307W, strain GAS1, stronger effect = lower value",0.974
same,normalized growth,"locus YNL067W, strain RPL9B, stronger effect = lower value",0.875
same,normalized growth,"locus YNL071W, strain lat1, stronger effect = lower value",0.897 (active)
same,normalized growth,"locus YNL209W, strain ssb2, stronger effect = lower value",0.991
same,normalized growth,"locus YNL233W, strain BNI4, stronger effect = lower value",0.827 (active)
same,normalized growth,"locus YNL248C, strain rpa49, stronger effect = lower value",0.968
same,normalized growth,"locus YNL250W, strain rad50, stronger effect = lower value",0.925
same,normalized growth,"locus YNL271C, strain bni1, stronger effect = lower value",0.955
same,normalized growth,"locus YNL298W, strain CLA4, stronger effect = lower value",0.978
same,normalized growth,"locus YNL307C, strain MCK1, stronger effect = lower value",0.91
same,normalized growth,"locus YNL322C, strain KRE1 (second series), stronger effect = lower value",0.977
same,normalized growth,"locus YNL322C, strain KRE1, stronger effect = lower value",0.971
same,normalized growth,"locus YNR049C, strain mso1, stronger effect = lower value",0.97
same,normalized growth,"locus YNR052C, strain pop2, stronger effect = lower value",0.986
same,normalized growth,"locus YOL006C, strain TOP1, stronger effect = lower value",0.511 (active)
same,normalized growth,"locus YOL012C, strain htz1",1.3
same,normalized growth,"locus YOL147C, strain pex11, stronger effect = lower value",0.945
same,normalized growth,"locus YOR001W, strain rrp6, stronger effect = lower value",0.954
same,normalized growth,"locus YOR061W, strain CKA2, stronger effect = lower value",0.965
same,normalized growth,"locus YOR069W, strain VPS5, stronger effect = lower value",0.965
same,normalized growth,"locus YOR070C, strain gyp1, stronger effect = lower value",0.965
same,normalized growth,"locus YOR080W, strain dia2, stronger effect = lower value",0.983
same,normalized growth,"locus YOR083W, strain WHI5, stronger effect = lower value",0.929
same,normalized growth,"locus YOR106W, strain vam3, stronger effect = lower value",0.938
same,normalized growth,"locus YOR136W, strain idh2, stronger effect = lower value",0.951
same,normalized growth,"locus YOR144C, strain elg1, stronger effect = lower value",0.964
same,normalized growth,"locus YOR184W, strain ser1, stronger effect = lower value",0.847 (active)
same,normalized growth,"locus YOR265W, strain rbl2, stronger effect = lower value",0.966
same,normalized growth,"locus YOR270C, strain vph1, stronger effect = lower value",0.714 (active)
same,normalized growth,"locus YOR290C, strain snf2, stronger effect = lower value",0.891
same,normalized growth,"locus YOR316C, strain cot1, stronger effect = lower value",0.937
same,normalized growth,"locus YPL051W, strain arl3, stronger effect = lower value",0.938
same,normalized growth,"locus YPL055C, strain LGE1, stronger effect = lower value",0.775
same,normalized growth,"locus YPL078C, strain atp4, stronger effect = lower value",0.896
same,normalized growth,"locus YPL106C, strain sse1, stronger effect = lower value",0.898
same,normalized growth,"locus YPL240C, strain hsp82, stronger effect = lower value",0.959
same,normalized growth,"locus YPL241C, strain CIN2, stronger effect = lower value",0.958
same,normalized growth,"locus YPR119W, strain clb2, stronger effect = lower value",0.937
same,normalized growth,"locus YPR141C, strain kar3, stronger effect = lower value",0.953
same,normalized growth,"locus YPR163C, strain tif3, stronger effect = lower value",0.933
same,normalized growth,"locus YPR167C, strain met16, stronger effect = lower value",0.959
same,normalized growth,"strain wtn01, stronger effect = lower value",0.881 (active)
